Source: PubChem
Rows were chosen to be rich in hits. Some 21% of all compounds tested hit in one or more screens of this group.
DT40 TDP1 no CPT – qHTS for Inhibitors of human tyrosyl-DNA phosphodiesterase 1 (TDP1): qHTS in cells in absence of CPT | DT40 Tdp1-/- hTDP1 cells, no CPT, ATP luminescence, 48 h | Potency, µM (doses to about 46.2 µM), for the others: at the highest dose activity change, negative = growth inhibition, actives largely listed as inhibitors | 15% of 420,000 active; also: potency is read from the fitted curve at half-maximal effect; nearly all actives have a fitted effect of over 55% in size
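Readout: luminescence from CellTiter-Glo after 30 min in the dark at RT. Cells: DT40 Tdp1-/- with stable hTDP1, 400/well. Exposure: compounds alone, ≥48 hr, 37 °C.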
VP16 counter – inhibits Gal4-VP16 luciferase reporter, ROR gamma counter-screen; 3.5% of 310,000 active; Potency, µM (series often up to 53.6 µM), inactives show at the highest dose activity, negative = inhibition, most hits filed as inhibitors; AID 2546; Drosophila S2 Gal4-VP16 UAS-luciferase, luminescence, 20 h;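 also: Gal4-VP16 expression switched on by copper sulfate through the metallothionein promoter; potency is read from the fitted curve at half-maximal effect; nearly all actives have a fitted effect of over 50% in size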
ELG1 DNA repair – blocks ELG1-dependent DNA repair in HEK293T cells | HEK293T ELG1-luciferase reporter, luminescence, 16 h; DNA damage induced by 5-fluorouridine | Potency, µM (doses to about 46.1 µM), without a hit: at the top dose activity change, negative = inhibition, usual class: inhibitors | 2.3% of 330,000 active | AID 504467; also: potency is read from the fitted curve at half-maximal effect; nearly all actives have a fitted effect of over 55% in size
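Step one: seed 2,000 cells per well. Step two: pin-transfer compound or DMSO alongside 5-fluorouridine. Step three: incubate 16 hr, 37 °C, 5% CO2. Step four: add ONE-Glo, wait 30 min, read luminescence.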
TDP1 cell CPT – growth inhibition of DT40 Tdp1-/-;hTDP1 cells with camptothecin (screen for TDP1 inhibitors); 12% of 420,000 active; chicken DT40 Tdp1-/-;hTDP1 cells + 20 nM CPT, ATP luminescence, 48 h; AID 686979; Potency, µM (titrated, usually from 46.2 µM), for the others: at the top dose activity change, negative = growth inhibition, most hits filed as inhibitors; also: potency is read from the fitted curve at half-maximal effect; nearly all actives have a fitted effect of over 55% in size
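Cell growth measured by CellTiter-Glo luminescence after a minimum 48 h, 37 C compound exposure with 20 nM CPT in Tdp1-knockout DT40 cells stably expressing hTDP1, seeded 400/well; qHTS titration format.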
IL1B secr inh – inflammasome signaling inhibition, IL-1 beta readout; 4.7% of 360,000 active; THP-1 LPS/ATP IL-1B secretion, AlphaLISA, 16 h; hits give low values; activity change, % at 57.5 µM; in the data active = activity change below about -50%; inconclusive = mostly about -30% to -49%
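Secreted IL-1B measured by AlphaLISA bead assay after 16 h compound exposure of THP-1 cells; compounds (final up to 57.5 uM) added 1 h before LPS (250 ng/mL) and ATP (1.25 mM) stimulation; lower signal means less secretion.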
RORg inh – ROR gamma (mouse) transcription inhibition. Drosophila S2 Gal4-RORgamma UAS-luciferase reporter, 20 h. P51450. Potency, µM (series often up to 53.6 µM), for the others: top-dose activity change, negative = inhibition, usual class: inhibitors. 5.4% of 310,000 active; also: potency is read from the fitted curve at half-maximal effect; nearly all actives have a fitted effect of over 60% in size
Target sequence (P51450 whole entry, looked up, the tested form may be a part): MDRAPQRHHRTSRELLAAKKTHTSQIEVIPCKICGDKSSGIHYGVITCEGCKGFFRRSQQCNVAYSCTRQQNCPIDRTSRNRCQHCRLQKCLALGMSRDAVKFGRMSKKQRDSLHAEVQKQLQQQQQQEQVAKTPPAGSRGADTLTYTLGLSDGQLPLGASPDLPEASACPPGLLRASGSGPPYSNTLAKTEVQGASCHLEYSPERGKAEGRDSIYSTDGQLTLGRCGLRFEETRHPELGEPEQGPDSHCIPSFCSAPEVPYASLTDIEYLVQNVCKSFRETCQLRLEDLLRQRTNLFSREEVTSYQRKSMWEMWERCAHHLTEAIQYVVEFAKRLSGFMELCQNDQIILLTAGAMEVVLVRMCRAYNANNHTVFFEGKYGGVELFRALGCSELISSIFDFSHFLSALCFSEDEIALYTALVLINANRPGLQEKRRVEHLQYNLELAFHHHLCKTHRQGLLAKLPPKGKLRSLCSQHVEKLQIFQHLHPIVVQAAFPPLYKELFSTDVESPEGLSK
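ROR gamma transcriptional activity was tracked as Gal4-UAS luciferase output in stably transfected Drosophila Schneider cells, with compound added 1 hr before 700 uM copper sulfate induction and a 20 hr ambient-temperature incubation.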
* = called active by the depositor; ? = inconclusive; nt = no result shown. Unless noted, calls follow the shape of the dose curve; as a rule, active = well fitted curve in the direction sought with a large enough effect; inconclusive = small, poorly fitted or top-dose-only effect, or another doubt; inactive = no such curve, though single readings can be large; an effect the other way counts as inactive or inconclusive. % is scaled to controls: 0 for no effect and ±100 for the full control effect.

SMILES | DT40 TDP1 no CPT | VP16 counter | ELG1 DNA repair | TDP1 cell CPT | IL1B secr inh | RORg inh
NCCNCCN | 3.1% | -15.5% | nt | 17.2% | nt | -14.3%
CCN(CC)CCNC(=O)c1cc2c(-c3ccc(Cl)cc3)nn(C)c2s1 | ? | -25.8% | ? | ? | -89.8* | ?
NC(=S)N/N=C1\CC(c2ccc3c(c2)OCCCO3)Oc2ccc(F)cc21 (stereo unspecified) | 4.61µM* | 0.562µM* | 3.66µM* | 2.59µM* | -70.7* | -4.7%
CCc1cc2c(=O)n(Cc3ccco3)c(SCc3c(C)noc3C)nc2s1 | 2.91µM* | -61.0% | ? | 5.8µM* | -5.0 | ?
Cc1cccc(N2CC(C(=O)Nc3nnc(SCC(=O)N4CCOCC4)s3)CC2=O)c1 (stereo unspecified) | 18.4% | 0.5% | 2.9% | 0.8% | 3.1 | -12.0%
CCN(CC)S(=O)(=O)c1cc(-c2nnc(-c3ccc(Br)cc3)o2)ccc1Cl | 18.4µM* | -1.2% | -26.1% | 11.6µM* | ? | ?
O=C(COc1coc(CN2CCc3ccccc32)cc1=O)NCCc1ccccc1 | 18.4µM* | nt | -11.5% | ? | 8.6 | nt
CN(C)c1ccc(N=Nc2ccccc2C(=O)OCC(=O)Nc2ccccc2C(F)(F)F)cc1 | 23.1µM* | -6.9% | 17.2% | ? | -24.7 | -6.5%
O=C(c1ccccc1)c1ccc(N2CCOCC2)cc1 | ? | nt | nt | ? | 10.3 | nt
Cc1ccc(N2CCN(C(=O)c3nn(C)c4c3CS(=O)(=O)c3ccccc3-4)CC2)c(C)c1 | 20.6µM* | -20.4% | -26.0% | 18.4µM* | -20.6 | 34.0%
CCOc1ccccc1-n1c(SCC(=O)N2CCOCC2)nc2ccccc2c1=O | -29.7% | -6.7% | 9.7% | 1.2% | -6.8 | ?
CCC(C)NC(=O)CN1C(=O)NC2(CCc3ccccc3C2)C1=O (stereo unspecified) | ? | 5.8% | -0.1% | 16.2% | 0.0 | 8.1%
COCCCNCCOCCOc1ccc(C)cc1Br | ? | -6.2% | -0.5% | -18.3% | -13.1 | -37.3%
CC1NC(=O)C(N)CNC(=O)C(C2CCN=C(N)N2)NC(=O)/C(=C/NC(N)=O)NC(=O)C(CNC(=O)CC(N)CCCN)NC1=O (stereo unspecified) | nt | 0.0% | nt | nt | nt | 7.4%
CCc1ccc2c(c1)C1(NN=C(c3ccc(C)cc3)S1)C(=O)N2 (stereo unspecified) | 8.2µM* | 3.55µM* | ? | 16.4µM* | -100.0* | 3.98µM*
O=C(O)C1CCCCC1C(=O)Nc1ccccc1Nc1ccccc1 (stereo unspecified) | ? | 0.8% | -2.4% | ? | -15.8 | 3.2%
COc1ccccc1C(=O)NCCC(=O)N1CCN(c2cccc(C(F)(F)F)c2)CC1 | ? | nt | -0.5% | 16.4µM* | 1.2 | nt
Cc1nnc(SCc2cc(=O)[nH]c(N3CCN(C)CC3)n2)s1 | -1.6% | -2.8% | -8.5% | 8.9% | 1.3 | 3.8%
CCCCCCCCc1ccc(-c2ccc(C(=O)O)cc2)cc1 | nt | 2.2% | nt | nt | nt | 18.2%
CCSc1ccccc1C(=O)N1CCN(c2ccc([N+](=O)[O-])cc2)CC1 | 16.4µM* | -8.7% | ? | ? | 2.3 | ?
CC(=O)Nc1ccc(Nc2nc(Nc3ccc(Cl)cc3)nc(N3CCOCC3)n2)cc1 | 0.794µM* | nt | nt | 1.26µM* | nt | nt
CCOCCOC(=O)c1ccc(NC(=O)/C=C/c2ccc(OC)c(OC)c2)cc1 | 9.2µM* | nt | nt | 25.9µM* | nt | nt
COc1ccc(NS(=O)(=O)c2cccc(N/C(=N\S(=O)(=O)c3ccccc3)c3ccc(F)cc3)c2)cc1 | ? | -25.6% | ? | 20.6µM* | -6.3 | ?
Clc1cccc(CSc2nnc(C3CCNCC3)o2)c1 | ? | nt | nt | -25.8% | nt | nt
